Hits are enriched below; roughly 12% of the tested compounds scored in any of these assays.
BAZ2B inh: blocks human BAZ2B | AlphaScreen BAZ2B-H3K14Ac peptide displacement | AID 504333 | Potency, µM (doses to about 114 µM), for the others: at the highest dose activity change, negative = inhibition, actives largely listed as inhibitors | actives 4.4% (n = 360,000); further: on the % scale 0 is the no-effect control and ±100 the full control effect; nearly all actives have a fitted effect of over 60% in size
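AlphaScreen displacement: compounds (up to 110uM) incubated 30 min at room temperature with a preformed 50 nM BAZ2B/50 nM biotinylated H3K14Ac peptide complex in PBS pH 7.4 with Tween-20. Donor and acceptor beads at 10 ug/mL final added, 20 min light-protected before reading.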
Sfp PPTase inh: blocks B. subtilis Sfp PPTase activity; Biochemical Sfp PPTase activity, qHTS; Potency, µM, inactives show largest response in the series, negative = inhibition, most hits filed as inhibitors; actives 3.5% (n = 310,000); Q9F4F7;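 further: the enzyme is Sfp with the accession as filed and its product quenches rhodamine fluorescence; 0% = enzyme reaction without inhibitor and -100% = no enzyme wells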
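Compounds were incubated with enzyme (final 15 nM) for 15 min at room temperature before substrate addition started the reaction. Fluorescence at 525 nm excitation, 598 nm emission was recorded immediately and after 30 minutes.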
G9a inh: blocks human histone lysine methyltransferase G9a; G9a H3K9 monomethylation, AlphaScreen, 2 h; Potency, µM (doses to about 102 µM), inactives show at the highest dose activity, negative = inhibition, hits mostly inhibitors; actives 8.8% (n = 350,000); further: on the % scale 0 is the no-effect control and ±100 the full control effect; nearly all actives have a fitted effect of over 75% in size
Target sequence (Q96KQ7 913-1193 limits assumed): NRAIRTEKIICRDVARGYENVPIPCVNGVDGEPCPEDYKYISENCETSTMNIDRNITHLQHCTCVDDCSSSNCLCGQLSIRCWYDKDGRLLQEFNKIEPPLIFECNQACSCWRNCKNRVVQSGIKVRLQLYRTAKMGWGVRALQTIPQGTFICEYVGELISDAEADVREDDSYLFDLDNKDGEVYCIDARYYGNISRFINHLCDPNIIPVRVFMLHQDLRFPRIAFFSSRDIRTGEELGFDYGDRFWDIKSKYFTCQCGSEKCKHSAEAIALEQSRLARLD
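Quantitative HTS format: methyltransferase activity on a biotin-tagged H3K9 peptide is measured by AlphaScreen, using a rabbit anti-monomethyl-H3K9 antibody with streptavidin donor and anti-IgG acceptor beads. Final levels are 20 nM enzyme, 500 nM peptide, 20 uM SAM; 2 h RT.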
HP1b chromo inh: blocks HP1-beta chromodomain binding to methylated histone tails | AID 540317 | P83916 | actives 0.56% (n = 390,000) | AlphaScreen HP1-beta / biotin-H3K9me3 peptide binding | Potency, µM (highest dose often 114 µM), for inactives: top-dose activity change, negative = inhibition, most hits filed as inhibitors; further: nearly all actives have a fitted effect of over 70% in size
Target sequence (P83916 whole entry, looked up): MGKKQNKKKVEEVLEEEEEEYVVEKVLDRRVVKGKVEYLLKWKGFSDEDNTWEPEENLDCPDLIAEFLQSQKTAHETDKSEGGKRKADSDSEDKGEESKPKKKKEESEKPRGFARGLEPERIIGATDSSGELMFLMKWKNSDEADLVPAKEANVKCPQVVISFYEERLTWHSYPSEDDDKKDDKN
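AlphaScreen: HP1-beta (50 nM) preformed 30 min with biotin-H3(1-18)K9me3 peptide (50 nM) in PBS pH 7.4, 0.01% Tween-20. Compound added for 30 min at RT, then streptavidin donor/nickel chelate acceptor beads (10 ug/mL) for 30 min.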
JMJD2A Tudor inh: JMJD2A Tudor domain (human) inhibition; O75164; AlphaScreen JMJD2A-Tudor / H3K4me3 peptide binding; Potency, µM (top dose mostly 114 µM), inactives show at the highest dose activity change, negative = inhibition, usual class: inhibitors; actives 4.4% (n = 390,000); AID 504339; further: on the % scale 0 is the no-effect control and ±100 the full control effect; nearly all actives have a fitted effect of over 50% in size
* marks the source's active call; other numbers are inactive results; ? = inconclusive; / = no result shown; ! = a repeat was not active; [ ] = another dose, or the depositor's remark. The call rests on the fitted dose curve; in most records, active means well fitted curve in the direction sought with a large enough effect; inconclusive means small, poorly fitted or top-dose-only effect, or another doubt; inactive means no such curve, though single readings can be large; an effect the other way counts as inactive or inconclusive. Potency means the concentration at half of the fitted maximal effect.

SMILES	BAZ2B inh	Sfp PPTase inh	G9a inh	HP1b chromo inh	JMJD2A Tudor inh
NC(=O)CC(NC(=O)c1ccccc1)c1ccc(NCCN2CCOCC2)c([N+](=O)[O-])c1 (centres undefined)	-28.1%	15.6%	70.8µM*	24.5%	-15.9%
O=C(CSc1nnc(-c2cccnc2)n1Cc1ccco1)c1ccc2ccccc2c1	-0.3%	-28.6%	50.1µM*	-1.6%	-33.1%
COc1ccc(-c2cc(C3CCN(Cc4cccc(C(F)(F)F)c4)CC3)[nH]n2)cc1	?	10.7%	?	-4.7%	?
C[C@H]1c2cccc(O)c2C(O)=C2C(=O)[C@]3(O)C(O)=C(C(N)=O)C(=O)C(N(C)C)[C@@H]3[C@@H](O)C21 (some centres undefined)	/	/	3.16µM*	/	/
CN1CCN(c2ccc(S(=O)(=O)N3CCCCC3)cc2NC(=O)Cc2c(F)cccc2Cl)CC1	-6.7%	/	44.7µM*	-6.4%	-24.0%
CC1CCN(CC2CCN(C(=O)NCc3ccc(F)cc3)CC2)CC1	2.7%	/	4.5%[59 µM]	17.0%	-9.3%
CC1N(C)c2cccc3cccc(c23)N1C	50.1µM*	-10.9%	2µM*	?	-32.3%[57.1 µM]
CCN(c1ccccc1)S(=O)(=O)c1ccc(C(=O)N(CCCN(C)C)c2nc3cc4c(cc3s2)OCO4)cc1	-37.0%	?	39.8µM*	?	39.8µM*
Cc1cc(C(=O)Nc2nnc(C3CCCCC3)s2)no1	-6.4%	-9.7%	-21.7%[59 µM]	35.7%	-14.1%
O=c1cc(/C=C/c2ccccc2)oc2c1ccc1ccccc12	-10.5%	79.4µM*	?	24.4%	-18.5%
COc1cccc(C(=O)N2CCN(C(=O)c3cccc(F)c3)CC2)c1	-11.3%	14.8%	-4.0%[59 µM]	40.9%	-5.3%
COC(=O)c1ccccc1NC(=O)Cc1nc(-c2ccccc2)sc1-c1ccc(C)cc1	-2.9%	-17.3%	44.7µM*	46.2%	-12.4%[57.1 µM]
CCN(Cc1ccccc1)C1CCN(Cc2ccccc2)CC1	-23.9%	4.6%	70.8µM*	29.4%	-6.0%
Fc1ccccc1COc1ccc(Br)cc1CNCc1ccncc1	-13.4%	79.4µM*	?	40.3%	-16.4%
O=C(O)/C=C/C(=O)N1CCN(c2ccc(F)cc2)CC1	-25.1%	-5.9%	50.1µM*	-13.0%	-72.5%
Cc1nn(Cc2ccccc2Cl)c(C)c1C(=O)NCC(c1cccs1)N1CCOCC1 (centres undefined)	17.7%	/	-27.7%	38.0%	-5.0%
C=CCn1c(-c2cccc(Cl)c2)n[nH]c1=S	5.5%	9.3%	2.82µM*	6.4%	10µM*
Cc1nc2ccccc2c(=O)n1NC(=O)c1ccc([N+](=O)[O-])cc1	/	15.6%	-50.4%	-2.3%	8.91µM*
CCOC(=O)c1c(-c2ccc(C)o2)csc1NC(=O)CN1CCC(C(N)=O)CC1	?	31.6µM*	44.7µM*	?	-16.6%
Fc1cccc(NCc2cn3ccccc3n2)c1	?	9.7%	-25.4%[12.7 µM]	25.9%	-14.7%
CCOc1ccccc1CNCc1cccn1-c1nnc(N2CCN(c3ccccc3)CC2)s1	?	/	14.1µM*	-21.0%	?
COc1cccc(CNC(=O)CN2C(=O)CCSc3ccc(S(=O)(=O)N4CCCC4)cc32)c1	-2.0%	11.4%	-6.1%	26.2%	-20.3%
Cn1c(SCC(=O)c2ccccc2F)nnc1C1CC1	?	50.1µM*	?	-3.0%	-13.8%
O=C(CCl)Nc1ccc(N2CCCCCC2)cc1	?	-9.3%	15.8µM*	?	50.1µM*
Cc1ccc(OCc2nc(C#N)c(NCCc3ccccc3)o2)cc1	?	/	?	-19.0%	-30.6%
SMILES	BAZ2B inh	Sfp PPTase inh	G9a inh	HP1b chromo inh	JMJD2A Tudor inh
c1ccc(Cc2nnc3sc(-c4ccco4)nn23)cc1	?	-4.9%	35.5µM*	?	?
CN(C)c1ccc2c(c1)OC(N)=C(C#N)C2c1cccc(F)c1 (centres undefined)	?	?	44.7µM*	?	50.1µM*
CCCCSc1nc(-c2ccc(OC)cc2)ccc1C#N	190.5%	/	85.7%[59 µM]	238.6%	216.8%
COc1ccc(/C=C/C(=O)NC(=S)Nc2ccc(S(=O)(=O)Nc3cc(OC)ncn3)cc2)cc1	-19.6%	-9.3%	39.8µM*	7.1%	-19.6%
CCCS(=O)(=O)Nc1ccc(Nc2c3ccccc3nc3ccccc23)c(OC)c1	/	/	/	?	39.8µM*
COC(=O)c1ccc(N=c2sc(C(=O)OC)cc(=O)n2C)cc1	-15.2%	6.0%	?	29.7%	-22.4%
O=C(CCc1nc(-c2ccccc2F)no1)Nc1cccnc1	1.7%	-0.2%	/	25.7%	-22.7%
CCOc1ccc(-c2nnc(NC(=O)Cc3ccc(OC)cc3)o2)cc1	-8.7%	20.6%	18.7%	11.8%	-10.9%
COC(=O)c1cc2oc(C)cc2n1CC(=O)N1CCCc2ccccc21	89.1µM*	56.2µM*	?	-20.3%	?
O=C(Oc1ccc2c(c1)OCO2)c1cc2c(s1)CCC2	-126.4%	-5.2%	-31.0%[59 µM]	?	31.6µM*
COc1cc2c(cc1OC)n(CC(=O)c1cccc(Cl)c1)c(=O)n1nc(CCn3nc(C)cc3C)nc21	-2.7%	/	10.5%[59 µM]	22.8%	-10.7%
O=C(O)COc1ccccc1/C=N/NC(=O)CSc1nc2ccccc2c(=O)n1-c1ccc(Cl)cc1	56.2µM*	2.4%	?	15.1%	?
COc1ccccc1-c1nc(SCC(=O)Nc2ccccc2F)n[nH]1	-4.5%	7.9%	24.7%	22.7%	2.1%
Nc1c(C(=O)c2ccc(Cl)cc2)sc2nc3c(cc12)CCC3	-18.9%	13.7%	13.5%[59 µM]	28.8%	4.3%
CCOC(=O)c1c(C)oc2ncnc(Nc3ccc(F)cc3Cl)c12	14.4%[57.1 µM]	/	-25.0%[59 µM]	32.0%	-16.8%
Cc1ccnc(NC(c2ccccc2)c2ccc3cccnc3c2O)c1 (centres undefined)	/	/	/	-20.9%[57 µM]	14.1µM*
CCCCC(=O)Nc1ccc(NC(=O)c2ccc([N+](=O)[O-])cc2Cl)cc1OC	8.7%	11.5%	2.4%[59 µM]	37.5%	-6.8%
NC1(C(=O)O)CCCCC1c1ccccc1 (centres undefined)	/	/	/	-2.3%	1.41µM*
CC(C)C(=O)Nc1cccc(NC(=S)NC(=O)c2ccc(Cl)cc2)c1	-28.3%	-13.9%	-48.7%[59 µM]	6.3%	-22.4%
Fc1ccc(-c2cc(-c3nc(-c4cccc(Cl)c4)no3)[nH]n2)cc1	1.6%	/	9.6%[59 µM]	-0.6%	-17.2%
COc1cc(-c2n[nH]c(=S)n2-c2ccc(Br)cc2)cc(OC)c1OC	-1.0%	-3.3%	/	15.1%	50.1µM*
Cc1ccc(NC(=O)Cn2cc(C(=O)c3ccco3)c3ccccc32)c(C)c1	-12.7%	/	3.2%[59 µM]	31.5%	-17.1%
CC(C)Cn1nnnc1S(=O)(=O)Cc1ccccc1	/	3.0%	/	/	/
Cc1noc(NS(=O)(=O)c2ccc(NC(=O)CSc3nc4c(cc3C#N)CCCC4)cc2)c1C	-8.9%	?	25.1µM*	39.0%	-12.4%
O=c1[nH]c(=S)[nH]c2nc(-c3ccccc3)cnc12	/	/	/	32.9%	4.1%
Cc1ccc(CS(=O)(=O)c2ncc(Cl)c(C(=O)Nc3nc4ccc(C)cc4s3)n2)cc1	-18.3%	/	4.5%[59 µM]	27.9%	-24.8%
COc1ccc(C2CC(c3ccc4ccccc4c3)=NN2C(=O)CNC2CCCCC2)cc1 (centres undefined)	56.2µM*	-63.6%	10µM*	?	22.4µM*
O=CNn1cnc2c(oc3nc(-c4ccccc4)cc(-c4ccco4)c32)c1=O	-37.4%	?	50.1µM*	?	?
